Source: PubChem (National Center for Advancing Translational Sciences (NCATS))
RORgamma inh – inhibitors of mouse ROR gamma transcriptional activity. P51450. Drosophila S2 Gal4-RORgamma UAS-luciferase reporter, 20 h. Potency, µM (top dose mostly 53.6 µM), without a hit: at the highest dose activity change, negative = inhibition, hits mostly inhibitors. 310,000 tested, 5.4% active; also: potency is read from the fitted curve at half-maximal effect; nearly all actives have a fitted effect of over 60% in size
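Luciferase reporter read in Schneider cells carrying Gal4-RORγ (mouse) and UAS-Photinus luciferase; cells given compound 1 h before 700 uM copper sulfate induction, then incubated 20 h at ambient temperature.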
CtBP-E1A inh – blocks the CtBP interaction with E1A | AID 651724 | activity change, % (test concentration not listed) | AlphaScreen GST-E1A/His-CtBP binding, 1536-well; stronger effect = lower value | 340,000 tested, 0.49% active; in the data active = activity change below about -65%; inconclusive = mostly about -30% to -63%
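Protein mix (5X: 125 nM each GST-E1A, His-CtBP) was incubated with pinned compound 2 h at 37 deg C in dark, in 50 mM Tris pH 8.0 buffer with 300 mM NaCl. Glutathione donor and nickel acceptor beads followed; AlphaScreen signal read after 1 h.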
Six1-Eya2 inh – blocks human Six1 binding to Eya2 | AID 651725 | 360,000 tested, 0.56% active | AlphaScreen GST-Six1/His-Eya2 binding, biochemical; stronger effect = lower value | activity change, % (test concentration not listed) | Q15475+O00167; in the data active = activity change below about -65%; inconclusive = mostly about -30% to -63%
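AlphaScreen with GST-Six1 and His-Eya2 (5X mix: 250 nM and 500 nM), glutathione donor and nickel acceptor beads; buffer 50 mM Tris pH 8.0, 300 mM NaCl, 1 mM TCEP; 1 h at 37 C in the dark.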
VP16 counter – Gal4-VP16 reporter inhibition counter-screen | Drosophila S2 Gal4-VP16 UAS-luciferase, luminescence, 20 h | 310,000 tested, 3.5% active | Potency, µM (doses to about 53.6 µM), inactives show top-dose activity, negative = inhibition, most hits filed as inhibitors | AID 2546;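 also: Gal4-VP16 expression switched on by copper sulfate through the metallothionein promoter; potency is read from the fitted curve at half-maximal effect; nearly all actives have a fitted effect of over 50% in size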
PKM2 activator – increases activity of human pyruvate kinase M2 | P14618 | purified PKM2, Kinase-Glo ATP luminescence, activation; response scale: 0% is enzyme alone, no compound | Potency, µM (highest dose often 57.5 µM), for the others: at the highest dose activation, most hits filed as activators | 260,000 tested, 0.34% active | AID 1631; also: potency is read from the fitted curve at half-maximal effect; nearly all actives have a fitted effect of over 55% in size
Target sequence (P14618 whole entry, looked up): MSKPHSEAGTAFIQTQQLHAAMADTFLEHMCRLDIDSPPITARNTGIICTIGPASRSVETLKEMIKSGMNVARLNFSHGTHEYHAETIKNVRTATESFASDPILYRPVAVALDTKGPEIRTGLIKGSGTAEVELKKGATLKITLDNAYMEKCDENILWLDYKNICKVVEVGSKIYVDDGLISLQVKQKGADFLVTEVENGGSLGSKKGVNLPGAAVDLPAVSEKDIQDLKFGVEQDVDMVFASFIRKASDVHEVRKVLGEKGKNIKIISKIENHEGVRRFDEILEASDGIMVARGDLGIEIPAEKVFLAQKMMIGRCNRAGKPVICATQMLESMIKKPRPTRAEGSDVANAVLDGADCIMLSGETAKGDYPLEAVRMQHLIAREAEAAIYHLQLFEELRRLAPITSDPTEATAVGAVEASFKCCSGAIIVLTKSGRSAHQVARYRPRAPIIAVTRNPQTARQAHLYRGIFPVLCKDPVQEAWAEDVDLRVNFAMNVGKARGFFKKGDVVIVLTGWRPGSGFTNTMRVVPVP
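hPK-M2, >95% pure; 0.1 mM ADP / 0.5 mM PEP final; imidazole pH7.2 buffer w/ 7 mM MgCl2, 50 mM KCl; 1 h RT; Kinase-Glo lum. Intermediate enzyme activity for dual inhibitor/activator qHTS.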
* = called active by the depositor; u = inconclusive; x = no result given; [ ] = dose if it differs, or a comment. Sampled rows, rich in hits. Any-hit rate of the full collection: about 5.6%. Unless noted, calls follow the shape of the dose curve; as a rule, active = well fitted curve in the direction sought with a large enough effect; inconclusive = small, poorly fitted or top-dose-only effect, or another doubt; inactive = no such curve, though single readings can be large; an effect the other way counts as inactive or inconclusive. % is scaled to controls: 0 for no effect and ±100 for the full control effect.

SMILES	RORgamma inh	CtBP-E1A inh	Six1-Eya2 inh	VP16 counter	PKM2 activator
Cc1nc(NCc2cccnc2)c2c3c(sc2n1)CCCC3	u	3	-10	-10%	2%
CCN(C(=O)CSc1n[nH]c(N)n1)C1CCCCC1	x	0	-9	x	x
Cc1ccccc1Nc1nc(N)[nH]c(=O)c1N=O	x	-86*	u	x	x
CCN(CC)S(=O)(=O)c1ccc(C(=O)NC(=S)N(CCO)Cc2ccccc2)cc1	1.1µM*	-8	-1	3.2µM*	x
O=C(NC(CCl)c1ccccc1)c1ccc(Cl)cc1 (stereo not drawn)	6%	4	5	3%[10 µM]	0%
COc1cc(CNc2ccc(S(N)(=O)=O)cc2)ccc1OCC(=O)NC1CCCCC1	13%	-11	-1	2%	-2%
N#Cc1ccc2c(c1)C[C@]1(c3ccsc3)Oc3c(c(=O)oc4ccccc34)C2O1	u	x	x	-4%[10 µM]	-2%[11.5 µM]
C=CCN(CC=C)Cc1nc(N)nc(Nc2ccccc2C)n1	13µM*	-2	6	-8%	0%
CCOC(=O)[C@H]1[C@H]2COc3cc(OC)ccc3[C@@H]2N2C(=O)N(c3ccc(Cl)cc3)C(=O)[C@@]12C	20%	-20	-21	5%	-1%
Cc1c(Cl)cccc1NC(=S)N1CCCCCC1	14µM*	-24	-13	u	-1%
Cc1nn(Cc2ccc(F)cc2)c2sc(C(=O)Nc3nccs3)cc12	11µM*	5	1	u	1%
Cc1cc(N2C(=O)C(O)=C(C(=O)c3cccs3)C2c2ccc(F)cc2)no1 (stereo not drawn)	-1%	0	-7	2%	2%
COc1cc(/C=N/NC(=S)NCc2ccco2)cc(OC)c1OC	43%	-26	-20	u	8%
CC(=O)N1CCN(c2ccc(NCc3ccccc3)cc2)CC1	23%	-3	-13	11%	9%
CCN(C(=S)NC(=O)C1CCCC1)C1CCCCC1	4.5µM*	0	12	u	x
CCC(C)c1ccc(O)c(NC(=S)NC(=O)c2cccnc2)c1 (stereo not drawn)	0.56µM*	-16	-5	1.3µM*	0%
Cc1cc(-c2n[nH]c(=S)n2-c2ccccc2)nn1C	-24%	0	-1	-7%	-7%
COc1ccc(N2C(S)=C(C#N)C(=O)NC2c2ccc(OC)c(OC)c2)cc1 (stereo not drawn)	11µM*	0	11	-28%	u
O=C(Nc1nnc(C2CC2)o1)c1ccc(S(=O)(=O)N2CCCc3ccccc32)cc1	0.32µM*	-3	-6	0.71µM*	-12%
Cc1ccc(C)c2sc(NC(=O)C3CC3)nc12	-27%	0	0	4%	1%
COC(=O)c1ccccc1NC(=S)N1CCN(c2ccccn2)CC1	-14%	x	-1	-11%	1%
O=C(Nc1nc(=O)c2ccccc2s1)c1ccc(F)cc1	7.1µM*	46	0	2.8µM*	18%
Cn1cc(C(=O)c2ccc(Cl)cc2Cl)cc1C(=O)N/N=C(\N)COc1cccc(C(F)(F)F)c1	2.2µM*	-3	-13	2µM*	0%
CCNc1nc(Cl)nc(N(NC(C)=O)C(C)CC)n1 (stereo not drawn)	-7%	4	3	-1%	-3%
CCOC(=O)c1sc(NC(=S)NC(=O)c2ccccc2)c(C(=O)OCC)c1C	2.2µM*	2	-4	u	-8%
SMILES	RORgamma inh	CtBP-E1A inh	Six1-Eya2 inh	VP16 counter	PKM2 activator
CCOC(=O)C1CCCN(Cc2nc(CC3CC3)no2)C1 (stereo not drawn)	45%	-1	4	-1%	2%
O=[N+]([O-])c1cnc(Sc2ccncn2)c([N+](=O)[O-])c1	x	2	u	x	x
O=C(Nc1ccc(Oc2ccc3ccccc3c2)cc1)c1ccco1	-95%	3	3	10µM*	6%
CCC(=O)Nc1nc2ccccc2n1Cc1ccc(C)cc1	0.4µM*	-1	-1	0.89µM*	2%
N=c1c2c(-c3ccccc3)c(-c3ccccc3)n(Cc3ccco3)c2ncn1CCCO	3.2µM*	-15	-25	3.2µM*	7%
CCc1ccccc1NC(=S)/N=C(\N)Nc1nc(C)c2cc(C)ccc2n1	2.8µM*	17	-14	3.2µM*	-17%
Cc1cc([N+](=O)[O-])cc(/C=N\NC(=O)C2COc3ccccc3O2)c1O (stereo not drawn)	2.2µM*	-72*	-87*	4.5µM*	-9%
CCOC(=O)c1nnc(-c2ccc(C)cc2)nc1Oc1ccccc1Cl	7%	-1	13	6.3µM*	3%
O=C(COc1coc(CN2CCN(c3cccc(Cl)c3)CC2)cc1=O)NC1CCCC1	x	-9	4	x	x
CCN(CC)c1ccc(/C=C/c2nc3ccccc3s2)cc1	1.6µM*	x	x	7.1µM*	3%
CN(C)S(=O)(=O)c1ccc(N=Cc2c(C(F)(F)F)[nH]n(C)c2=O)cc1	10%	x	3	-3%	0%
Cc1ccc(NC(=O)CNC(=O)Cn2cnc3sc(C)c(C)c3c2=O)cc1F	1%	-5	-5	1%	x
COC(=O)C1(C(=O)OC)C[C@H](/C=C/c2ccccc2)N(Cc2ccccc2OC)[C@@H]1c1ccc(F)cc1	x	-5	-7	x	x
CN(C)c1ccc(NC(=S)c2ccc3ccccc3n2)cc1	6.3µM*	x	-3	u	-1%[0.46 µM]
CC(C)C(NC(=O)c1ccc(F)cc1)C(=O)NC1(C)CCS(=O)(=O)C1 (stereo not drawn)	x	x	10	x	x
CC(=NNC(=S)Nc1ccc(C)cc1)c1ccccn1	x	-8	-85*	x	x
COc1ccc(NC(=S)N2CCN(C(c3ccccc3)c3ccccc3)CC2)c(OC)c1	5µM*	4	-20	u	-4%
CCN(CC)C(=O)c1sc2[nH]c(=S)n(-c3ccccc3)c(=O)c2c1C	38%	8	0	-21%	7%
CC1CN(C(=S)NC(=O)c2cccc([N+](=O)[O-])c2)CC(C)O1 (stereo not drawn)	0.5µM*	3	-2	1.3µM*	-2%
O=C(Nc1ccc(Oc2ccc(NC(=O)c3ccco3)c(NC(=O)c3ccco3)c2)cc1)c1ccco1	21%	6	-5	-2%	16%
Cc1cc(F)ccc1NC(=O)CCc1ccc(S(=O)(=O)N2CCOCC2)cc1	x	-3	4	x	x
CCc1ccc(NC(=O)Cn2ncc3c4ccccc4n(C)c3c2=O)cc1	-5%	6	0	-17%	1%
CCCN1C=CC(=C2C(=O)c3ccccc3C2=O)C=C1	1.1µM*	-3	-5	0.25µM*	-54%
Cc1cccc(C(=O)CC(=O)c2cc(Cl)ccc2O)c1	u	3	-8	u	1%
